Screen size: about 59,000 compounds; about 6,200 (11%) were called active. Another 9% or so got no clear call; they are omitted. No stated cut-off is given here; in the data, active means max dye-equivalent concentration above about 10 nM; inconclusive means mostly about 1.1 nM to 9.6 nM; inactive means weaker than that. Only a selection was taken, and actives are over-represented in it overall.

The assay can be described thus: qHTS Assay for Spectroscopic Profiling in 4-MU Spectral Region. The settings on record: compound autofluorescence, 340/450 nm, 4-MU equivalents; hits give high values. An outline of the steps: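 Compounds in 100 mM Tris, pH 8.0, incubated 15 min at room temperature, then fluorescence read at 340 nm excitation/450 nm emission. Signal converted to 4-MU dye-equivalent concentration using an on-plate six-point 4-MU standard curve.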
As for `CCOc1cccc(-c2nn3c(-c4ccccn4)nnc3s2)c1`, the max dye-equivalent concentration entry was “inactive”. For the compound `COCCn1c(-c2ccc(OC)c(OC)c2)nc2ccccc21`, the max dye-equivalent concentration entry is “inactive”. Then `O=C(Nc1ccccc1)Nc1ccccc1C(=O)NCc1ccco1`, with “inactive”. On to `CCC12CN3CC(CC)(CN(C1)C31C(=O)N(C)c3ccc(C)cc31)C2=O` (stereo not drawn), for which the max dye-equivalent concentration entry is “inactive”.

With `C=CCn1c(C(C)NC(=O)CC)nc2ccccc21` (stereo not drawn), the max dye-equivalent concentration entry was “inactive”. For `O=c1c2ccccc2oc2nc(C3CCCCC3)n(Cc3ccco3)c(=O)c12`, the max dye-equivalent concentration result was “inactive”. Then `O=C1CCC(C(=O)Nc2ccc(OC(F)F)cc2)N1` (stereo not drawn), with 18 nM (active); and `O=C(CNS(=O)(=O)c1ccc(Br)s1)NCc1ccc2c(c1)OCO2`, with “inactive”.

As to `COc1ccc(CCNS(=O)(=O)c2ccc(F)cc2)cc1OC`, the max dye-equivalent concentration entry is “inactive”. Then `COc1ccccc1-n1cnc2cc(C(=O)NCC3CCCO3)ccc21` (stereo not drawn), with “inactive”; and `Oc1ccc(Cn2cc[nH]c2=S)cc1`, with “inactive”. On to `O=C(O)CCCc1ccccc1`, for which the max dye-equivalent concentration result is “inactive”. Regarding `COc1ccc(C(=O)Nc2ccc(S(=O)(=O)Nc3onc(C)c3C)cc2)cc1OC`, the max dye-equivalent concentration result was “inactive”. As for `COc1cccc(-c2cc3nc4c(c(N5CCC6(CC5)OCCO6)n3n2)CCCC4)c1`, the max dye-equivalent concentration was 100 nM (active). Regarding `O=C(NC1CCCCC1)n1c(=O)oc2cc(S(=O)(=O)N3CCCCC3)ccc21`, the max dye-equivalent concentration result was “inactive”. Then `Cc1cc(C(F)(F)F)c(C#N)c(SCC(=O)NC2CC2)n1`, with “inactive”; and `Cc1cc(NC(=O)CN2CCC(O)(c3cccc(F)c3)CC2)no1`, with “inactive”. `CCc1ccc(NC(=O)CSc2nc3ccccc3c(=O)n2CCN2CCOCC2)cc1`: the max dye-equivalent concentration result was “inactive”. The result for `O=C(Oc1cccnc1)c1cc2ccccc2oc1=O` reads 82 nM (active). The result for `O=C(c1csnn1)N1CCC2(CC1)CN(c1ncccn1)C2` reads “inactive”; that for `COc1ccc(CSc2nc(N3CCOCC3)c3c(c2C#N)CC(C)(C)OC3)cc1`, 30 nM (active).

On to `C[C@H]1O[C@@H](CC(=O)O)Cc2c1c(O)c1c(O)cc(-c3cc(=O)c4c(=O)c5c(c(=O)c=4c3=O)C[C@H](CC(=O)O)O[C@@H]5C)c(O)c1c2O`, for which the max dye-equivalent concentration entry is “inactive”.

Regarding `CN1CCc2c(sc3c2c(NCc2ccco2)nc2nnnn23)C1`, the max dye-equivalent concentration was 380 nM (active). Then `CCOc1cc(C)c(Cl)cc1S(=O)(=O)n1nnc2ccccc21`, with “inactive”; and `Cn1c(COc2ccc(Cl)cc2)nc2ccccc2c1=O`, with “inactive”; and `CCOc1ccccc1NC(=O)CCN1CCN(S(=O)(=O)c2ccc(OC)cc2)CC1`, with “inactive”.

Take `O=C(NCc1ccc(Cl)cc1)c1cc2c(nc3sccn32)s1`: the max dye-equivalent concentration entry was “inactive”. The result for `Cc1noc(C)c1C(=O)OCC(=O)/C=C1\N(C)c2ccccc2C1(C)C` reads 150 nM (active). Take `CCSc1nc(=S)n(CC)c(C)c1C(C)=O`: the max dye-equivalent concentration entry is “inactive”. Then `Cc1cc(C)c(C#N)c(SCc2ccc3c(c2)OCO3)n1`, with “inactive”; and `CCOC(=O)C1CCCN(C(=O)c2cncc(Br)c2)C1` (stereo not drawn), with “inactive”. Then `COCCOC(=O)C1=C(C)Nc2nc(C)nn2C1c1ccccc1` (stereo not drawn), with “inactive”. The result for `O=C(c1ccc([N+](=O)[O-])cc1)[C@@H](Br)[C@@H](Br)c1ccnc2ccccc12` reads “inactive”; that for `COCCNC(=O)C(c1ccc(C)o1)N(Cc1cccs1)C(=O)c1snc(C(N)=O)c1N` (stereo not drawn), 110 nM (active).

As for `CCc1c(C)sc(NC(=O)c2ccc(Br)o2)c1C(=O)OC`, the max dye-equivalent concentration was 96 nM (active).

As to `Cc1nn(Cc2ccccc2)c(Cl)c1C(=O)OC1CCOC1=O` (stereo not drawn), the max dye-equivalent concentration result is “inactive”. For the compound `O=C(Nc1ccccc1F)C1C2C=CC3(O2)C1C(=O)N(c1cccnc1)C3C(=O)NC1CCCCC1` (stereo not drawn), the max dye-equivalent concentration entry is “inactive”.

As to `COc1ccc(OC)c(NC(=O)CCN2CCC(C)CC2)c1`, the max dye-equivalent concentration entry is “inactive”. The result for `Cn1cccc1C(=O)N1CCC2(CC1)CN(c1cccc(-c3ccccc3)c1)C2` reads “inactive”. The result for `O=C(CSc1nc(-c2ccco2)cc(C(F)(F)F)n1)N1CCc2ccccc2C1` reads “inactive”; that for `COc1ccccc1-c1nc(N2CCN(C)CC2)c2ccccc2n1`, “inactive”; that for `CCCCC(=O)Nc1cc(C)c2c(=O)oc3ccccc3c2n1`, “inactive”. With `O=C1NC(c2cc3c(cc2Cl)OCO3)Oc2ccccc21` (stereo not drawn), the max dye-equivalent concentration result was “inactive”. Then `Cc1cnc(CNc2cc(-c3c(C)noc3C)ncn2)cn1`, with 18 nM (active). For `CCN(C(=O)CSc1ncn[nH]1)c1cccc2ccccc12`, the max dye-equivalent concentration entry is “inactive”.

For `COC(C)(C)[C@]12CC(O)(C(C)C)ON1[C@H]1CCCCC1N2O` (stereo partly drawn), the max dye-equivalent concentration entry is “inactive”. Consider `CCN(CC)c1ccc(C(=O)OCC(=O)c2ccco2)cc1`, for which the max dye-equivalent concentration entry is “inactive”.

For `O=c1[nH]c(=O)c2nc3ccccc3nc2[nH]1`, the max dye-equivalent concentration was 210 nM (active). The result for `CC1(C)NC(=O)N(CCOc2cccc(Oc3ccccc3)c2)C1=O` reads “inactive”; that for `COc1ccc(CCn2nnnc2C(c2ccccc2)N2CCN(C)CC2)cc1OC` (stereo not drawn), “inactive”; that for `COc1ccc(F)cc1S(=O)(=O)Nc1ccc2c(c1)OCO2`, “inactive”. Consider `CCOC(=O)c1[nH]c2ccc(OC)cc2c1NC(=O)N1CCOCC1`, for which the max dye-equivalent concentration was 130 nM (active).

For `Cc1cccc2cc(CN(Cc3cccs3)C(c3nnnn3C3CCCC3)C(C)C)c(=O)[nH]c12` (stereo not drawn), the max dye-equivalent concentration entry is “inactive”.

For the origin of these results see PubChem BioAssay AID589 (National Center for Advancing Translational Sciences (NCATS), 2007).
